Consider 40 sequences from the OligoGym collection.
Further: reference of the scale not given here.

The first assay deals with PTGFRN. The assay can be described thus: pooled miR-30 sensor sort-seq; sequence = guide strand. Particulars: shRNA.
In turn, TTAACCATTAAAAAGCTGCAGT yielded a sensor-assay potency score (higher = more potent) of -0.442.

As to TTGAACATTTGTAGTGGCCTTG, the sensor-assay potency score (higher = more potent) is -0.0806.

For the sequence TATTTTAGCGTCCAGTCCCCGT, the sensor-assay potency score (higher = more potent) is -1.12.

Turning to TAAAACAACGCCATCCACCCGT, the sensor-assay potency score (higher = more potent) is -0.0584.

The sequence TTTCTTTGCTAACATCCCGAAC registered a sensor-assay potency score (higher = more potent) of -1.24.

TTGGTCTGAAGGCTGGACGTTC: the sensor-assay potency score (higher = more potent) is -0.683.

Consider TTTAGTGTAACACACTTTGTTT, for which the sensor-assay potency score (higher = more potent) was -0.905.

The target of the next assay is PTGFR. Described as above. Particulars: shRNA.
With TTGCACAACAATGAAACACCAA, the sensor-assay potency score (higher = more potent) is 0.0591.

In turn, TTTGTGACTCCAATACACCGCT showed a sensor-assay potency score (higher = more potent) of -0.161.

TTTGATGTCTTCTGTGTTGTAG: the sensor-assay potency score (higher = more potent) stood at 0.583.

The sequence TTTAATGGAACTAAGCTCCCAA showed a sensor-assay potency score (higher = more potent) of 0.844.

In turn, TTGTGTTTGAAAGAAGCGCAGC displayed a sensor-assay potency score (higher = more potent) of -0.804.

In turn, TTGACTGGCAAGCTTATAGAGA registered a sensor-assay potency score (higher = more potent) of -0.966.

In turn, TCTGTGTTGTAGAAACACCAGG gave a sensor-assay potency score (higher = more potent) of -1.29.

As for TTGTAGAAACACCAGGTCCTCG, the sensor-assay potency score (higher = more potent) was -0.683.

In the case of TGCACAACAATGAAACACCAAG, the sensor-assay potency score (higher = more potent) was -1.45.

On to TAACTAACTGAAATATTGCCAA, for which the sensor-assay potency score (higher = more potent) is -0.195.

In the case of TTTGACAAATTTCAAAACCTGA, the sensor-assay potency score (higher = more potent) was -0.803.

With TTTTATAGTCTCGATGTCCAAG, the sensor-assay potency score (higher = more potent) was -0.668.

A further assay deals with PTH2R. Described as above. Particulars: shRNA.
Regarding TAGAATATCATCTCCCTGCCTC, the sensor-assay potency score (higher = more potent) is -0.315.

TAGCTGCTAAGATCGGTGCTTG: the sensor-assay potency score (higher = more potent) is -0.715.

Sequence TAGTGCAATGCAATCGTCTGAA gave a sensor-assay potency score (higher = more potent) of -0.115.

For TATATTGTGATTTGTCCACAGA, the sensor-assay potency score (higher = more potent) was -0.718.

As for TTAAGTAACACCTTAACTGAAT, the sensor-assay potency score (higher = more potent) is -1.01.

Take TTTGCCAGAGATAAGCACCATG: the sensor-assay potency score (higher = more potent) was -0.588.

Take TTTAGATCCTAATTGCTCCTAT: the sensor-assay potency score (higher = more potent) was determined as 0.713.

On to TAAATAAACATCACAACAGCAA, for which the sensor-assay potency score (higher = more potent) is -0.154.

Sequence TAAACTACTCCATTGACACTTG gave a sensor-assay potency score (higher = more potent) of -0.214.

Consider TAAGCTGTGCATAAAATCCCAT, for which the sensor-assay potency score (higher = more potent) is -0.0361.

Sequence TAGAACTCTAACCGTATTCAGA returned a sensor-assay potency score (higher = more potent) of -0.533.

TTTCAGCACAAGGACAATCTGC had a sensor-assay potency score (higher = more potent) of -0.513.

Another assay has as its target PTPN7. Described as above. Conditions: shRNA.
In the case of TTCTTCTTCCAGTTGCTTGGGG, the sensor-assay potency score (higher = more potent) worked out at 0.0231.

In turn, TTTGTCTGTCATAAATGCCAGC came in with a sensor-assay potency score (higher = more potent) of -0.867.

TTCTGGTGTCTGATGGTCTGGC displayed a sensor-assay potency score (higher = more potent) of -0.217.

Regarding ATTGATGTAATCTCCGTCCTCC, the sensor-assay potency score (higher = more potent) came out at 0.571.

Take TTGGCATTGATGTAATCTCCGT: the sensor-assay potency score (higher = more potent) is -0.978.

As for TAGAACAGGAAACTGAAGCTCA, the sensor-assay potency score (higher = more potent) came out at 0.0685.

With TAGACAGACACGGCTCTGGGGA, the sensor-assay potency score (higher = more potent) is -0.764.

The sequence TCTTCTTCCAGTTGCTTGGGGC came in with a sensor-assay potency score (higher = more potent) of -0.37.

The sequence TTCTCCTCGGGCTTTCAGCTGT showed a sensor-assay potency score (higher = more potent) of -0.819.
